Experimental data published in PubChem BioAssay (NCATS).
Several values for one entry are separate records, joined by “and”; a condition that tells them apart may be missing. Equal entries are not always repeated. Inconclusive results are not listed. For part of these data: Entries with a potency or affinity are not part of this list. Activity calls are given as the source filed them.

Key:
[1] = biological target: T1, Hexokinase-4 (Homo sapiens) + Glucokinase regulatory protein (Homo sapiens) (UniProt P35557+Q14397); assay: qHTS assay for inhibitors of recombinant human GCK-GKRP interaction: Diaphorase-coupled assay (AID 743205)
Outline: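 A kinetic fluorescence read (Ex 525/Em 590 nm, every minute for 30 minutes) tracked resorufin from a G6PDH-diaphorase coupled GCK reaction. It contained 10 nM GST-GCK, 10 nM FLAG-GKRP, 5 mM glucose, 0.4 mM ATP in Hepes pH 7.6. Normalized to with/without-enzyme DMSO controls.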

[2] = biological target: T1, Hexokinase-4 (Homo sapiens) + Glucokinase regulatory protein (Homo sapiens); assay: qHTS assay for inhibitors of recombinant human GCK-GKRP interaction: ADP-Glo assay (AID 743206);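 also: plate controls were DMSO plus enzyme for no effect and no enzyme for full effect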
Outline: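 GST-GCK and FLAG-GKRP (15 nM each in the dispensed mix, with 2 uM S6P) react with 0.4 mM ATP and 5 mM glucose (final) in Hepes pH 7.6 for 60 min at room temperature. ADP is measured by ADP-Glo luminescence.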

[3] = biological target: T1, Hexokinase-4 (Homo sapiens) + Glucokinase regulatory protein (Homo sapiens); assay: qHTS assay for inhibitors of recombinant human GCK-GKRP interaction: HTRF assay (AID 743207);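 also: 0% = DMSO with GCK present and -100% = DMSO wells lacking GCK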
Outline: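 After 60 min equilibration at room temperature with anti-FLAG XL665 and anti-GST antibodies, FRET ratio (665/615 nm, excitation 320 nm) was read. Proteins: GST-GCK and FLAG-GKRP, each 5 nM, plus 2 uM S6P, pH 7.1 buffer; GCK-free wells define minimum signal.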

[4] = Ebola virus entry assay, reporter ratio channel; Channel type: primary
[5] = qHTS Assay for Identifying Gametocytocidal Compounds (AID 743244); also: potency is read from the fitted curve at half-maximal effect;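 as to max response: % is scaled to controls: 0 for no effect and ±100 for the full control effect; actives lower the fluorescent signal which means gametocytes are killed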; conditions: P. falciparum 3D7 stage III-V gametocytes, alamarBlue, 72 h; max response: stronger effect = lower value
Outline: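 P. falciparum 3D7 stage III–V gametocytes (20,000 cells/well) were exposed to compounds for 72 h at 37 °C, 5% CO2. AlamarBlue was then added for 24 h; decreased resorufin fluorescence (Ex 525/Em 598 nm) indicated loss of viability.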

[6] = Ebola virus entry assay, green channel fluorescence
[7] = Ebola virus entry assay, blue channel (ratio component)
[8] = qHTS assay for small molecule antagonists of the retinoid-related orphan receptor gamma (ROR-gamma) signaling pathway - cell viability counter screen (AID 720652; active = well fitted curve in the direction sought with a large enough effect in the repeat runs; an effect the other way counts as inactive or inconclusive;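 also: CHO reporter cells with doxycycline-induced ROR-gamma expression; compound exposure lasted 16 hr before ATP read; % is scaled to controls: 0 for no effect and ±100 for the full control effect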)
Outline: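 CHO cells carrying TET-inducible ROR and RORE-luciferase reporter, plated 5 hr, then dosed with compound plus doxycycline. After 16 hr at 37 C, viability read as intracellular ATP by CellTiter-Glo luminescence.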

[9] = qHTS assay for small molecule agonists of the antioxidant response element (ARE) signaling pathway measured by Nrf2-dependant transcriptional activity - cell viability counter screen (AID 720653; active = well fitted curve in the direction sought with a large enough effect in the repeat runs; an effect the other way counts as inactive or inconclusive; also: % is scaled to controls: 0 for no effect and ±100 for the full control effect); conditions: ARE-bla HepG2 viability, CellTiter-Glo ATP luminescence, 16 h; max response: stronger effect = lower value
Outline: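 ARE-bla HepG2 cells treated with compounds for 16 h at 37C; this counter screen measures viability as intracellular ATP by CellTiter-Glo luminescence after 30 min at room temperature.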

[10] = qHTS assay for cell viability of HEK293 cells (AID 743288); conditions: ATP luminescence (CellTiter-Glo), 18 h; max response: stronger effect = lower value; also: % is scaled to controls: 0 for no effect and ±100 for the full control effect; nearly all actives have a fitted effect of over 50% in size
Outline: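 Total intracellular ATP, measured with a luciferase-coupled reagent, indicates the number of viable HEK293 cells. Exposure to test chemicals lasts 18 h at 37 C in 1,536-well format at 2,000 cells/well.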

[11] = qHTS assay for cell viability of the p53RE-bla HCT-116 cell line (AID 743292); also: % is scaled to controls: 0 for no effect and ±100 for the full control effect; nearly all actives have a fitted effect of over 55% in size
Outline: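 CellSensor p53RE-bla HCT-116 cells (4,000/well) pre-incubated 5 h at 37 C, then exposed to compounds in DMSO for 16 h at 37 C. Viability read as ATP content by CellTiter-Glo luminescence after 30 min at room temperature.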

[12] = qHTS profiling of the MIPE4 collection as inhibitors of Plasmodium falciparum (3D7) proliferation (AID 743344; call rule not given here;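 also: scaled between DMSO vehicle wells and 0.29 µM artemisinin as full inhibition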); conditions: P. falciparum 3D7 in erythrocytes, SYBR Green DNA fluorescence, 72 h; at 28.5 µM (top of the series)
Outline: (§1)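 Erythrocytes infected with P. falciparum (0.3% parasitemia, 2.5% hematocrit) incubated with compounds 72 h at 37 C, 5% CO2. Lysis with saponin/Triton buffer containing SYBR Green I, overnight at room temperature in the dark; DNA fluorescence (485/535 nm) normalised to 0.29 uM artemisinin and DMSO.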

[13] = qHTS profiling of the MIPE4 collection as inhibitors of Plasmodium falciparum (DD2) proliferation (AID 743345; call rule not given here); conditions: P. falciparum Dd2 in erythrocytes, SYBR Green DNA, 72 h; at 28.5 µM (top of the series) unless noted
Outline: as §1

[14] = qHTS profiling of the MIPE4 collection as inhibitors of Plasmodium falciparum (DD2) proliferation (Rep 2) (AID 743346; call rule not given here); conditions: P. falciparum Dd2 in erythrocytes, SYBR Green DNA, 72 h; at 28.5 µM (top of the series)
Outline: as §1

[15] = qHTS profiling of the MIPE4 collection as inhibitors of Plasmodium falciparum (HB3) proliferation (AID 743347; call rule not given here;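 also: plate controls were DMSO vehicle wells for no effect and artemisinin wells for full effect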); conditions: P. falciparum HB3 in erythrocytes, SYBR Green DNA, 72 h; at 28.5 µM (top of the series)
Outline: as §1

T1 sequence (P35557 whole entry, looked up): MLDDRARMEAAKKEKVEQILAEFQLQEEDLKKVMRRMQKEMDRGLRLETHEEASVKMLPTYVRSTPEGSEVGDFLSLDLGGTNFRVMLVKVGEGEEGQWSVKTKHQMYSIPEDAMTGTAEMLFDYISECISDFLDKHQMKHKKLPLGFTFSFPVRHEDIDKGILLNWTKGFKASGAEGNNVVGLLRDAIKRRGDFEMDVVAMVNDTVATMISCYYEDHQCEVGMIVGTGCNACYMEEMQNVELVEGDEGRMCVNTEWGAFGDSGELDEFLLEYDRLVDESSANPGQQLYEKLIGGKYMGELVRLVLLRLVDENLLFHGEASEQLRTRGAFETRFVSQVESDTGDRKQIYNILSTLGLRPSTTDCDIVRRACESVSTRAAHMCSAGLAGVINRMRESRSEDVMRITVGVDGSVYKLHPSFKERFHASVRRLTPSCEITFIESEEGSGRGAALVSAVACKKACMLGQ
T1 sequence (Q14397 whole entry, looked up): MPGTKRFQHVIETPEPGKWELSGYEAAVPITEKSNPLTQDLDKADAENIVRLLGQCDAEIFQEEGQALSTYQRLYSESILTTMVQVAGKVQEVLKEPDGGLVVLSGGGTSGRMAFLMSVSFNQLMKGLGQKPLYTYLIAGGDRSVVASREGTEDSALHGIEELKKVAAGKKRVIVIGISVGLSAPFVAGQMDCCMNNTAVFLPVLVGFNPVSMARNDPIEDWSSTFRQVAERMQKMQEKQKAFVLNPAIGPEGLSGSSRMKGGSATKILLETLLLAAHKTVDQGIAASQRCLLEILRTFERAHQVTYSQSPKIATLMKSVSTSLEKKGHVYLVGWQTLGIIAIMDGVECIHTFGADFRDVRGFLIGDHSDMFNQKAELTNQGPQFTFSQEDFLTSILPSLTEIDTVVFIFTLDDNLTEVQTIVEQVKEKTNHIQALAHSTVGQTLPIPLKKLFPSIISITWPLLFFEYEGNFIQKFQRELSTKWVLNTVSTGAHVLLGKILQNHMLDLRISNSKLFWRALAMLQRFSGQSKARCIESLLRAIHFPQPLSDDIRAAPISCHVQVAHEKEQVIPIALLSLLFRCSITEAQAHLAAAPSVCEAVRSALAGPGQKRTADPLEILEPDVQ

**Q.** What does the source list for `CN1C2CCC1CC(OC(=O)c1cc(Cl)cc(Cl)c1)C2` (centres undefined)?
**A.** outcome [1]: inactive; outcome [2]: inactive; outcome [3]: inactive

**Q.** With `CCOc1cc(NC(C)=O)ccc1C(=O)OC` as the compound, how does the outcome [4] read?
**A.** inactive

**Q.** What does the source list for `CN[C@@H]1C[C@@H](c2ccc(Cl)c(Cl)c2)c2ccccc21`?
**A.** outcome [1]: inactive; outcome [2]: inactive; outcome [3]: inactive

**Q.** What does the source list for `CC(=O)NCCc1c[nH]c2ccccc12`?
**A.** outcome [1]: inactive; outcome [2]: inactive; outcome [3]: inactive; max response [5]: 17.3% (inactive)

**Q.** With `c1ccc2sc(C3(N4CCCCC4)CCCCC3)cc2c1` as the compound, how does the outcome [1] read?
**A.** inactive

**Q.** And the outcome [2]?
**A.** inactive

**Q.** And the outcome [3]?
**A.** inactive

**Q.** What about the max response [5] of the same compound?
**A.** 6.13% (inactive)

**Q.** With `CC(C)(C)NCC(O)c1ccc(O)c(CO)c1` (centres undefined) as the compound, how does the outcome [4] read?
**A.** inactive

**Q.** Which results are given for `Cc1ccc(Cl)c(O)c1`?
**A.** max response [5]: -0.773% (inactive); outcome [6]: inactive; outcome [4]: inactive; outcome [7]: inactive

**Q.** With `S=C(SSC(=S)N1CCCCC1)N1CCCCC1` as the compound, how does the Potency [5] read?
**A.** 0.148 µM (active)

**Q.** And the outcome [6]?
**A.** inactive

**Q.** And the outcome [4]?
**A.** inactive

**Q.** And the outcome [7]?
**A.** inactive

**Q.** Which Potency [8] does the source give for `CN(C)NC(=O)CCC(=O)O` here?
**A.** inactive

**Q.** What about the max response [9] of the same compound?
**A.** -0.912% (inactive) and -0.667% (inactive)

**Q.** And the max response [10]?
**A.** 1.56% (inactive) and -3.81% (inactive)

**Q.** What about the Potency [11] of the same compound?
**A.** inactive

**Q.** And the parasite growth, % of DMSO control [12]?
**A.** 91.1%

**Q.** And the parasite growth remaining, % of DMSO control (lower = more inhibition) [13]?
**A.** 101%

**Q.** And the parasite growth, % of control (lower = inhibition) [14]?
**A.** 141%

**Q.** What about the growth, % of control [15] of the same compound?
**A.** 106%

**Q.** Which outcome [1] does the source give for `CC(=O)[C@H]1CCC2C3CC[C@H]4C[C@H](O)CC[C@]4(C)C3CC[C@@]21C` (some centres undefined) here?
**A.** inactive

**Q.** What about the outcome [2] of the same compound?
**A.** inactive

**Q.** What about the outcome [3] of the same compound?
**A.** inactive

**Q.** What about the max response [5] of the same compound?
**A.** 27.5% (inactive)

**Q.** What does the source list for `CC(C)NC(C)Cc1ccc(I)cc1` (centres undefined)?
**A.** outcome [1]: inactive; outcome [2]: inactive; outcome [3]: inactive; max response [5]: 8.77% (inactive)

**Q.** What does the source list for `CN(C)[C@@H]1C(=O)C(C(N)=O)=C(O)[C@@]2(O)C(=O)C3=C(O)c4c(O)cccc4[C@@](C)(O)[C@H]3[C@H](O)[C@@H]12`?
**A.** Potency [8]: inactive; max response [9]: -0.377% (inactive) and -4.28% (inactive) and 10.9% (inactive); max response [5]: -4.72% (inactive) and -5.37% (inactive); max response [10]: -3.99% (inactive) and -10.9% (inactive) and -2.39% (inactive); Potency [11]: inactive; parasite growth, % of DMSO control [12]: 29.4%; parasite growth remaining, % of DMSO control (lower = more inhibition) [13]: 45.1%; parasite growth, % of control (lower = inhibition) [14]: 32%; growth, % of control [15]: 19.3%

**Q.** For `CC(C)(O)C(=O)Nc1ccc([N+](=O)[O-])c(C(F)(F)F)c1`, which Potency [8] is on record?
**A.** inactive

**Q.** What about the max response [9] of the same compound?
**A.** -5.91% (inactive)

**Q.** What about the max response [10] of the same compound?
**A.** -8.24% (inactive)

**Q.** What about the Potency [11] of the same compound?
**A.** inactive

**Q.** What about the parasite growth, % of DMSO control [12] of the same compound?
**A.** 82.8%

**Q.** What about the parasite growth, % of control (lower = inhibition) [14] of the same compound?
**A.** 70.6%

**Q.** What about the growth, % of control [15] of the same compound?
**A.** 79%

**Q.** Which results are given for `NCc1cc(=O)[nH]o1`?
**A.** outcome [1]: inactive; outcome [2]: inactive; outcome [3]: inactive; max response [5]: 24.8% (inactive)

**Q.** What does the source list for `C=CCN1CC[C@]23CCCCC2[C@H]1Cc1ccc(O)cc13` (some centres undefined)?
**A.** outcome [1]: inactive; outcome [2]: inactive; outcome [3]: inactive

**Q.** What does the source list for `O=C(O)c1ccccc1O`?
**A.** outcome [4]: inactive; outcome [7]: inactive

**Q.** For `CCCCCCCCCCCCCCCC[N+](C)(C)C`, which max response [9] is on record?
**A.** -27.3% (inactive) and -1.44% (inactive)

**Q.** And the Potency [5]?
**A.** 10 µM (active)

**Q.** What about the max response [10] of the same compound?
**A.** -5.85% (inactive)

**Q.** What about the Potency [11] of the same compound?
**A.** inactive
